# Screening results deposited in PubChem by National Center for Advancing Translational Sciences (NCATS).
# Shown are actives, neighbours in structure and some others; about 10% of the full set was active somewhere.
# RORgamma inh = qHTS for inhibitors of ROR gamma transcriptional activity. Nuclear receptor ROR-gamma (Mus musculus), P51450. Drosophila S2 Gal4-RORgamma UAS-luciferase reporter, 20 h. Potency, µM (titrated, usually from 53.6 µM), inactives show top-dose activity change, negative = inhibition, most hits filed as inhibitors. 310,000 tested, 5.4% active. AID 2551, 2010; further: on the % scale 0 is the no-effect control and ±100 the full control effect; nearly all actives have a fitted effect of over 60% in size
# Target sequence (P51450 whole entry, looked up, the tested form may be a part): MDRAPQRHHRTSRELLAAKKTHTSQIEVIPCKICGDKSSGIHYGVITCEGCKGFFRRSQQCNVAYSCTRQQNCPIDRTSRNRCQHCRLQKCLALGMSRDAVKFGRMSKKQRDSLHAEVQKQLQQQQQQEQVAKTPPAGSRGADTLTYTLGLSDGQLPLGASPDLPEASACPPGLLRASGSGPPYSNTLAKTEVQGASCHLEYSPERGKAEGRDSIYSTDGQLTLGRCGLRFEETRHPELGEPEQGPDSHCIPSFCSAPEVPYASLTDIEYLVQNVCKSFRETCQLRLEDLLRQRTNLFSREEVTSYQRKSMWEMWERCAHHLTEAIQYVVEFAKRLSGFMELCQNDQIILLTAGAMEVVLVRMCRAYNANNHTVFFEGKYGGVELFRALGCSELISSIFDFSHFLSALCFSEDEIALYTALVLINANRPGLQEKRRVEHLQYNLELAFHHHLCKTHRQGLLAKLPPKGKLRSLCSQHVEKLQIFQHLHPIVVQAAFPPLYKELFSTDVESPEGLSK
#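 Schneider cells (Drosophila), stable Gal4 DBD–ROR gamma + UAS-luc; 1 hr cmpd preincubation; Cu2+ induction 700 uM final; 20 hr ambient; luminescence.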
# MCF10A rerep = A quantitative high throughput screen for small molecules that induce DNA re-replication in MCF 10a normal breast cells. MCF 10A DNA re-replication, Hoechst nuclear intensity, 48 h. Potency, µM (highest dose often 46.1 µM), without a hit: at the top dose activity, positive = re-replication, hits mostly activators. 350,000 tested, 2.9% active. AID 624296, 2012; further: % of control where 0% means no effect; nearly all actives have a fitted effect of over 50% in size
# VP16 counter = VP16 counterscreen qHTS for inhibitors of ROR gamma transcriptional activity; Potency, µM (top dose mostly 53.6 µM), without a hit: at the top dose activity, negative = inhibition, hits mostly inhibitors; 310,000 tested, 3.5% active; Drosophila S2 Gal4-VP16 UAS-luciferase, luminescence, 20 h;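 further: Gal4-VP16 expression switched on by copper sulfate through the metallothionein promoter; on the % scale 0 is the no-effect control and ±100 the full control effect; nearly all actives have a fitted effect of over 50% in size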
# KB-3-1 tox = qHTS assay for MDR1-selective chemotherapeutics: Primary screen using the parental adenocarcinoma cell KB-3-1; KB-3-1 viability, CellTiter-Glo ATP luminescence, 72 h; Potency, µM (top dose mostly 46.1 µM), actives largely listed as cytotoxic; 400,000 tested, 1.4% active; AID 1347075, 2019; further: on the % scale 0 is the no-effect control and ±100 the full control effect; nearly all actives have a fitted effect of over 60% in size
#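 Cytotoxicity in the drug-sensitive parental line KB-3-1 was scored as loss of CellTiter-Glo luminescence following 72 h incubation with compound. Values come from curve fitting of normalized concentration-response data.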
# KB-V1 cytotox = qHTS assay for MDR1-selective chemotherapeutics: Primary screen using the drug-selected MDR subline cells KB-V1. 400,000 tested, 3.4% active. KB-V1 MDR cells viability, CellTiter-Glo, 72 h. AID 1347076, 2019. Potency, µM (titrated, usually from 46.1 µM), usual class: cytotoxic; further: on the % scale 0 is the no-effect control and ±100 the full control effect; nearly all actives have a fitted effect of over 60% in size
#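 Following 72 h at 37 degrees C with compound, KB-V1 cell viability was read by CellTiter-Glo luminescence, medium being phenol-red-free DMEM plus 10% FBS; concentration-response parameters came from normalized, curve-fitted qHTS data.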
# SW480 rerep = A quantitative high throughput screen for small molecules that induce DNA re-replication in SW480 colon adenocarcinoma cells. AID 624297, 2012. SW480 DNA re-replication, Hoechst DNA content imaging, 48 h. Potency, µM (titrated, usually from 46.1 µM), for the others: at the top dose re-replication activation, most hits filed as activators. 340,000 tested, 1.8% active; further: % of control where 0% means no effect; nearly all actives have a fitted effect of over 55% in size
#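 Cells (250 per well) received 23 nL compound or DMSO by pin tool and were kept 48 hr at 37 C, 5% CO2. Nuclei were then stained with Hoechst for 40 min and scanned for DNA content.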
# * hit, by the source's call; i = inactive; u = inconclusive; x = not tested or not shown; ! = a repeat was not active; [ ] = remark or other dose. The call rests on the fitted dose curve; in most records, active means well fitted curve in the direction sought with a large enough effect; inconclusive means small, poorly fitted or top-dose-only effect, or another doubt; inactive means no such curve, though single readings can be large; an effect the other way counts as inactive or inconclusive. Potency means the concentration at half of the fitted maximal effect.
SMILES,RORgamma inh,MCF10A rerep,VP16 counter,KB-3-1 tox,KB-V1 cytotox,SW480 rerep
COC(=O)c1ccc2c(=O)n(CCN3CCOCC3)c(SCC(=O)C(C)(C)C)nc2c1,13%,0%,8%,i,10µM*,1%
CCCNC(=O)COCc1cc(-c2ccc(F)cc2)on1,x,x,x,i,i,x
CCOc1ccc(NC(=O)CN2C(=O)CSc3ccc(S(=O)(=O)N4CCOCC4)cc32)cc1,43%,-1%,7%,i,u,-5%
COc1ccc(N2CCN(C(=O)Cn3cnc4nc5c(cc4c3=O)CCCC5)CC2)cc1,x,x,x,i,i,x
CCOCCC(=O)Nc1ccc2c(c1)c(=O)n(C)n2CC=C(C)C,x,x,x,3.7µM*,i,x
Cc1ccccc1NC(=O)/C(=C/c1ccco1)c1ccccc1,-14%,-4%,10%,i,u,-4%
CN(C)c1ccc(-c2nc3ccccc3n2C)cc1,4µM*,-16%,u,u,u,u
O=C(CCOc1ccccc1)Nc1ccnn1C1CCN(Cc2ccc(O)cc2)CC1,25%,0%,-3%,i,u,-6%
CCOC(=O)c1ccc(NC(=O)CCc2nc3cccnc3n2Cc2cccs2)cc1,x,x,x,i,u,x
CCc1ccccc1NC(=O)c1nn(-c2ccc(C)cc2)c(=O)c2c1c1ccccc1n2C,x,x,x,i,i,x
Cc1ccc(Oc2nnc(-c3ccc(C)cc3)c3ccccc23)cc1,42%,-2%,u,u,18µM*,-1%
Cc1cc(C)nc(NC(=O)CSc2nnnn2-c2ccccc2)n1,20%,1%,26%,i,21µM*,-2%
COc1ccc([C@H]2CC(=O)C=C(c3cccc(C(C)C)c3)C2)cc1OC,x,u,x,u,u,4%
O=C(N/C(=C/c1cccnc1)C(=O)N1CCCCCC1)c1cccc(Br)c1,10µM*,8%,u,i,u,1%
O=C(O)CCNc1nc(-c2ccccc2)nc2ccccc12,21%,1%,-3%,i,i,-4%
COc1ccc(-c2csc(NC(=O)Cc3cc(OC)c(OC)c(OC)c3)n2)cc1OC,u,3%,-1%,i,6.5µM*,2%
COc1ccc(C(=O)NC(=S)Nc2ccccc2N2CCOCC2)cc1[N+](=O)[O-],6.3µM*,u,10µM*,u,u,-5%
Cn1cnnc1SCC(=O)Nc1ccc2nc(SCc3ccccc3F)sc2c1,2%,-2%,-6%,i,21µM*,0%
CC(C)(C)OC(=O)N1CCC(C(=O)N[C@@H](Cc2ccccc2)C(=O)O)(c2ccccc2)CC1,-7%,u,-8%,i,i,0.46µM*!
CC1=C(C(=O)OCc2ccccc2)C(c2ccccc2Cl)NC(=O)N1CCCCCC(=O)O (stereo not given),1.8µM*,u,-10%,i,i,26%
